Screens: PubChem BioAssay, several laboratories
Most compounds without a hit are left out; they make up all but 3.1% or so of the library.
MBD2 inh: inhibitors of MBD2 binding to methylated DNA, primary screen, biochemical, TR-FRET, DNA-binding domain, human | MBD2 binding to methylated oligonucleotide | inhibition, % at 4.4 µM | 0.31% of 370,000 active | AID 686964, 2013; in the data active means inhibition above about 13%
Target sequence (Q9UBB5 whole entry, looked up, the tested form may be a part): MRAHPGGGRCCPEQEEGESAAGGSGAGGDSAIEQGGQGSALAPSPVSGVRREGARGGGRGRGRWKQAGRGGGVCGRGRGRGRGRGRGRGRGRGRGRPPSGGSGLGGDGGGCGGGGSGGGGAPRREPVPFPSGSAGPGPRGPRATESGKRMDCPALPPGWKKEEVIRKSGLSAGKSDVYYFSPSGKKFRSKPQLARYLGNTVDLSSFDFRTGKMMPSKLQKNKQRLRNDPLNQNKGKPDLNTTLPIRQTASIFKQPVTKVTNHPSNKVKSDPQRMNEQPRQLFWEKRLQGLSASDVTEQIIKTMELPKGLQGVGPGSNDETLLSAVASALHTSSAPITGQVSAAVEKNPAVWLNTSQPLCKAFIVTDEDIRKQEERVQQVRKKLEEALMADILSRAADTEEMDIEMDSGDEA
LEDGF integ inh: blockers of LEDGF/p75-dependent integrase strand transfer – biochemical, TR-FRET, high throughput, primary screen; HIV-1 integrase (with human LEDGF/p75); TR-FRET IN-LEDGF/p75 DNA integration, Eu/Cy5; inhibition, % at 3.7 µM; 0.64% of 370,000 active; AID 743269, 2014;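 active means inhibition above the screen-wide mean plus 3 SD, cut at about 13% in these data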;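 further: signal is the Cy5 over europium emission ratio at 671 and 618 nm; 0% = plate median of compound wells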
proKLK7 act: proKLK7 zymogen activators, primary screen, biochemical, fluorescence intensity; purified proKLK7, EDANS-DABCYL substrate fluorescence; 100% is mature enzyme control, 0% vehicle; Kallikrein-7 (Homo sapiens), P49862; 0.9% of 370,000 active; activation, % at 7 µM; AID 652039, 2013;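 active means activation above the mean of all tested compounds plus 3 SD, computed per campaign excluding outliers beyond control limits, cut at about 13% in these data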
Rin1-Abl PPI inh: inhibitors of Rin1-Abl protein binding, primary screen, biochemical, TR-FRET; Tyrosine-protein kinase ABL1 (Homo sapiens) + Ras and Rab interactor 1 (Homo sapiens), …; inhibition, % at 7.35 µM; 0.4% of 360,000 active; in the data active means inhibition above about 5%, passing the limit was not always enough
UHRF1 binding: UHRF1 methylated DNA binding inhibitors, primary screen, counter-screen for MBD2 inhibitor project, biochemical, TR-FRET, human UHRF1, single concentration. UHRF1 binding to methylated oligo. inhibition, % at 4.4 µM. 0.75% of 370,000 active. AID 687016, 2013; in the data active means inhibition above about 21%;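 further: UHRF1 SRA domain binding a hemimethylated CpG hairpin DNA probe; 0% = median of test compound wells and 100% = reference inhibitor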
Neddyl block: inhibitors of cullin neddylation, primary screen, biochemical, TR-FRET, uHTS, NAE and Ubc12; 0.58% of 360,000 active; calls only at 25 µM; NEDD8-conjugating enzyme Ubc12 (Homo sapiens) + NEDD8-activating enzyme E1 regulatory …; in the data active means inhibition above about 36%
proKLK7 act conf: proKLK7 zymogen activators, confirmation, biochemical, fluorescence intensity, triplicate | 68% of 3,200 active | shares compounds with proKLK7 act | AID 686949, 2013 | purified proKLK7, EDANS-DABCYL substrate fluorescence; scaled: vehicle 0, mature enzyme 100 | activation, % at 7 µM;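 active means activation, as change over the incubation, above the mean of all tested compounds plus 3 SD, cut at about 13% in these data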
EDANS interfere: EDANS-DABCYL substrate optical interference, artefact control for kallikrein-7 zymogen activator project, biochemical, fluorescence intensity, high throughput; shares compounds with proKLK7 act; no enzyme, 4 h; solvent 0%, active enzyme control 100%; activation, % at 7 µM; 80% of 3,200 active; AID 686952, 2013;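 active means activation above the all-compound mean plus 3 SD, ignoring values outside control-based bounds, cut at about 4.8% in these data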;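 further: value is the 4 h activation minus the activation read at time zero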
Active calls of the source: *; i = inactive; / = no result shown.

SMILES	MBD2 inh	LEDGF integ inh	proKLK7 act	Rin1-Abl PPI inh	UHRF1 binding	Neddyl block	proKLK7 act conf	EDANS interfere
CCCCOC(=O)Oc1ccc2c(=O)c(Oc3cc(C)cc(C)c3)coc2c1	-2.8	1.3	4.3	-1.9	-2.7	/	/	/
CC(=O)c1ccc(-c2ccc(C(=O)NCC3CCCO3)o2)cc1 (configuration not stated)	-2.6	0.4	29.5*	-4.9	0.1	/	42.7*	45.0*
CC(=O)c1cc2c(s1)-c1cc(F)ccc1OC2	-0.6	0.8	71.3*	0.2	-0.8	i	68.6*	74.4*
COCCn1c(-c2cccs2)nc2nc3ccccc3nc21	-4.3	-5.3	37.7*	-3.4	-3.0	/	68.5*	73.0*
COc1ccc(C2=NS(=O)(=O)N(C)C(C(=O)NC3CCCC3)=C2)cc1OC	3.1	-2.1	-0.5	-2.5	-0.6	i	/	/
COc1ccc2c(c1)CCC1(C)CC(=O)C(Br)=C21 (configuration not stated)	2.1	-1.4	124.3*	-306.4	1.6	i	71.3*	75.7*
CCN(CC)CCN1C(=O)c2ccccc2NC1c1ccc(N(C)C)cc1 (configuration not stated)	-4.9	3.1	2.8	1.7	2.7	i	/	/
COCc1nnc(NC(=O)c2cccc(NC(=O)c3ccccc3)c2)s1	2.8	-1.7	-0.2	1.3	-0.5	i	/	/
CCCc1cc(NCCCN(C)C)n2c(nc3ccccc32)c1C#N	-0.2	-2.9	83.4*	-3.0	-2.3	/	12.4	20.4*
O=C(NC1CCCCCC1)c1ccco1	-0.9	-0.8	0.8	1.5	1.6	i	/	/
COc1ccc(C2C3=C(CCCC3=O)N(CC(=O)O)C3=C2C(=O)CCC3)cc1Cl	2.9	-2.4	26.5*	4.1	-2.3	/	25.7*	34.3*
Cc1cccn2c(=O)c3cc(C#N)c(=NC(=O)c4ccncc4)n(CCCOC(C)C)c3nc12	-2.5	-2.6	-0.7	4.4	7.6	i	/	/
COC(=O)C(CC(C)C)N(Cc1ccc(Br)cc1)S(=O)(=O)CCl (configuration not stated)	0.4	0.0	0.0	/	-0.3	/	/	/
CCC1OC23CCCCC2C(C#N)(C(=N)O3)C1(C#N)C#N (configuration not stated)	-2.0	0.9	13.7*	-4.7	-2.9	/	68.2*	61.5*
CCN1C(=O)c2cccc3c(S(=O)(=O)NCc4cccnc4)ccc1c23	-7.8	1.2	53.5*	-2.9	-8.1	/	71.2*	78.2*
CCCC(=O)N1CCCC1(C)C(=O)Nc1ccc(C)c(C)c1 (configuration not stated)	4.7	-0.8	0.1	-0.8	-0.3	i	/	/
O=C1N2CCc3ccccc3C2CS(=O)(=O)N1Cc1ccc(F)cc1 (configuration not stated)	-2.3	2.1	-0.2	/	-4.9	/	/	/
C=CCOC(=O)COc1ccc2c(C)c(C)c(=O)oc2c1	-4.8	3.6	14.9*	-0.1	2.8	/	10.7	14.1*
CCN1CCN(C(=S)Nc2ccc3nc4n(c(=O)c3c2)CCCCC4)CC1	-3.9	-3.5	2.2	1.4	0.4	i	/	/
COc1ccc2c(c1)CCN(C(=O)CCl)C2C1C(=O)CCCC1=O (configuration not stated)	-2.4	-0.1	-0.1	1.3	-0.1	i	/	/
